# Records with an inconclusive call do not appear. The source made the active and inactive calls. Calls follow the shape of the dose curve; as a rule, active = well fitted cell-killing curve with a large enough effect; inconclusive = small, poorly fitted or top-dose-only effect, or effect the other way; inactive = flat fitted curve, though single readings scatter.
# Test: qHTS assay for cell viability of the p53RE-bla HCT-116 cell line (AID 743292); also: nearly all actives have a fitted effect of over 55% in size
# Conditions: p53RE-bla HCT-116 viability, ATP luminescence, 16 h; series mostly up to 95 µM
# Excerpt: U.S. Tox21 Program National Center for Advancing Translational Sciences [NCATS] NIH Chemical Genomics Center [NCGC] U.S. Environmental Protection Agency [EPA] National Institutes of Environmental Health Sciences [NIEHS] National Toxicology Program [NTP] U.S. Food and Drug Administration [FDA] Tox21 Assay Overview: The CellTiter-Glo Luminescent Cell Viability Assay (Promega, Madison, WI) is a homogeneous method to determine the number of viable cells in culture based on quantitation of the ATP present, which signals the presence of metabolically active cells. This cell viability assay was used to screen environmental chemicals in the CellSensor p53RE-bla HCT-116 cell line (Invitrogen).
# Tox21 Assay Protocol Summary: Cell viability after compound treatment was measured using a luciferase-coupled ATP quantitation assay (CellTiter-Glo viability assay, Promega, Madison, WI) in CellSensor p53RE-bla HCT-116 cell line (Invitrogen). Total intracellular ATP content corresponds to the number of metabolically competent cells after compound treatment. The cells were dispensed at 4,000 cells/5 uL/well in 1,536-well white/solid bottom assay plates using a Flying Reagent Dispenser (Aurora Discovery, San Diego, CA). The cells were incubated for 5 h at 37 C, followed by the addition of 23 nL of compounds dissolved in DMSO, positive controls or DMSO only using a pintool work station (Kalypsys, San Diego, CA). The assay plates were incubated for 16 h at 37 C, followed by the addition of 5 uL/well of CellTiter-Glo reagent. After 30 min incubation at room temperature, the luminescence intensity of the plates was measured using a ViewLux plate reader (PerkinElmer, Shelton, CT).
row,Structure (SMILES),outcome
1,CCCCCCCCOc1ccc(C(=O)c2ccccc2)c(O)c1,inactive
2,CCCCC(CC)COC(=O)c1ccc(N(C)C)cc1 (centres undefined),inactive
3,CCCCCCCC/C=C\CCCCCCCCN,inactive
4,CCCCCCCCCCCCCCCC(=O)O,inactive
5,CCOc1ccccc1C(N)=O,inactive
6,OC[C@H]1O[C@@H]2O[C@H]3[C@H](O)[C@@H](O)[C@@H](O[C@H]4[C@H](O)[C@@H](O)[C@@H](O[C@H]5[C@H](O)[C@@H](O)[C@@H](O[C@H]6[C@H](O)[C@@H](O)[C@@H](O[C@H]7[C@H](O)[C@@H](O)[C@@H](O[C@H]8[C@H](O)[C@@H](O)[C@@H](O[C@H]1[C@H](O)[C@H]2O)O[C@@H]8CO)O[C@@H]7CO)O[C@@H]6CO)O[C@@H]5CO)O[C@@H]4CO)O[C@@H]3CO,inactive
7,COc1cc([C@H]2Oc3cc([C@H]4Oc5cc(O)cc(O)c5C(=O)[C@@H]4O)ccc3O[C@@H]2CO)ccc1O,inactive
8,CN(C)C(=O)Nc1ccc(Cl)c(Cl)c1,inactive
9,C/C=C/c1ccc(O)c(OC)c1,inactive
10,Oc1ccc(Cl)cc1Cc1cc(Cl)ccc1O,inactive
11,CCOc1ccc(NC(C)=O)cc1,inactive
12,CCCN(CCC)S(=O)(=O)c1ccc(C(=O)O)cc1,inactive
13,CCCCCCCCCCCCCC(=O)OC(C)C,inactive
14,CCCCOC(=O)CC(CC(=O)OCCCC)(OC(C)=O)C(=O)OCCCC,inactive
15,C=C[C@H]1CN2CC[C@H]1C[C@@H]2[C@@H](O)c1ccnc2ccc(OC)cc12,inactive
16,COc1ccc(C(Cl)=C(c2ccc(OC)cc2)c2ccc(OC)cc2)cc1,inactive
17,COc1ccc(C(=O)c2ccccc2)c(O)c1,inactive
18,NC(=O)c1ccccc1O,inactive
19,C=C[C@@]1(C)CC(=O)[C@]2(O)[C@@]3(C)[C@@H](O)CCC(C)(C)[C@@H]3[C@H](O)[C@H](OC(C)=O)[C@@]2(C)O1,inactive
20,C#C[C@]1(O)CC[C@H]2[C@@H]3CCC4=Cc5oncc5C[C@]4(C)[C@H]3CC[C@@]21C,inactive
21,O=C(O)c1ccc(S(=O)(=O)N(Cl)Cl)cc1,inactive
22,NCCNc1cccc2ccccc12,inactive
23,CC1(C)OC[C@@H]2O[C@@]3(C(=O)O)OC(C)(C)O[C@H]3[C@@H]2O1,inactive
24,Oc1c(Cl)cc(Cl)c(Cl)c1Cc1c(O)c(Cl)cc(Cl)c1Cl,inactive

# Source: PubChem BioAssay (NCATS)
